Assay outcomes: PubChem, Broad Institute
MITF TRPM1 HTS: increases MITF-driven TRPM1 promoter luciferase signal; SK-MEL-5 TRPM1-promoter luciferase, 24 h; % of positive control, neutral wells = 0; activation, % at 12.5 µM; 300,000 compounds, 0.75% hits; AID 588334;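 active means mean activation of at least 80% with every replicate also reaching 80%; inconclusive means mean reaches 80% but some replicate falls short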;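 further: 0% = neutral control wells and 100% = parthenolide positive control wells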
Wnt bcat act: activates Wnt/beta-catenin signaling in a reporter cell assay | AID 743398 | 300,000 compounds, 1.2% hits | activation, % at 9.35 µM | activator, plate reader; in the data active means activation above about 30%, passing the limit was not always enough; inconclusive means no clear call, values can overlap the other calls;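 further: 0% = neutral control wells and 100% = positive control wells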
HSF1 activator: increases HSF-1 driven luciferase reporter signal; AID 504408; activation, % at 9 µM; 300,000 compounds, 1.7% hits; NIH3T3-HGL HSF-1 luciferase reporter, MG132, 8 h; 100% = twice DMSO control signal;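 active means mean replicate activation of at least 50% with a set share of replicates each reaching 50%; inconclusive means only one of those two conditions met; inactive means mean below 50% and too few replicates reaching it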;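 further: 0% = median of the neutral control wells and 100% = twice that signal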
esBAF inh: inhibitors of esBAF chromatin remodeling in mouse ES cells | Bmi1-luciferase knock-in reporter, 24 h; 100% = twice the neutral-well signal | reporter increase, % at 12.5 µM | 350,000 compounds, 2% hits | AID 602393; in the data active means activation above about 40%; inconclusive means no clear call, values can overlap the other calls;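 further: 0% = median of the plate's neutral control wells and 100% = double that signal; a rise in the Bmi1 reporter signal indicates esBAF inhibition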
HSF1 inhib: HSF1 inhibition. AID 2098. activity change, negative = inhibition, % at 7.5 µM (by protocol). NIH3T3-HGL HSE-luciferase, MG132-induced, luminescence 8 h; stronger effect = lower value. 300,000 compounds, 0.77% hits;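 active means more than half of replicate wells show activity change below -50%, luminescence cut by over half; inconclusive means some wells, but at most half, below -50%; inactive means no replicate well below -50%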;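 further: luciferase reports HSF-1 transcriptional activity via heat shock element; 0% = median of DMSO wells and -100% = zero luminescence signal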
* = called active by the depositor; ? = inconclusive; · = not tested or not shown. In the library only some 3.9% were active in any assay of this set; here they are far more common.

SMILES	MITF TRPM1 HTS	Wnt bcat act	HSF1 activator	esBAF inh	HSF1 inhib
CC(C)(O)/C=C/C(=O)C(C)(O)C1C(O)CC2(C)C3CC=C4C(C=C(O)C(=O)C4(C)C)C3(C)C(=O)CC12C (stereo not drawn)	-91.9	-9.2	69.1*	·	69.1*
O=C(Nc1ccc(Cl)c(Cl)c1)c1ccco1	53.5	9.0	-1.4	59.9*	10.4
NC(=O)c1cn(C2OC(CO)C(O)C2O)c2ncnc(N)c12 (stereo not drawn)	-82.4	-20.7	-64.3	-24.9	-66.2*
CSCc1nnc2n1-c1ccc(Cl)cc1C(c1ccccc1)=NC2	2.8	-2.3	-89.2	·	-86.6*
O=C1NC(=S)N(C2CC2)C(=O)/C1=C/c1ccc2c(c1)CCN2CCCCl	-7.2	-3.4	-83.1	-5.3	-78.9*
Cc1ccc2nc3c(cc2c1)CC1(C(=O)N(C)C(=O)N(C)C1=O)C1CCCCN31 (stereo not drawn)	·	9.0	81.2*	22.8	37.7
O=C(OCc1ccccc1)N1CCC2CC1c1cc(N3Cc4ccccc4-n4nncc4C3)ccc12 (stereo not drawn)	·	?	·	76.7*	·
OCC1(CO)COC(c2cccnc2)N1 (stereo not drawn)	·	·	66.0*	-6.9	18.4
COc1ccc(NC2=NC(C)(C)CS2)cc1	94.6*	6.5	21.7	28.2	11.8
Cn1cc(C(=O)OCC(=O)N2CCCCC2)c2ccccc21	8.6	50.5*	·	27.8	·
Cc1cccc(S(=O)(=O)N2[C@@H]3c4ccc(-c5ccc(F)cc5)c(=O)n4C[C@H]2[C@H](CO)[C@H]3C(=O)O)c1	·	·	·	-0.4	·
Cc1ccc2nc3c(cc2c1)CC1(C(=O)N(C)C(=O)N(C)C1=O)C1COCCN31 (stereo not drawn)	·	·	-10.5	7.8	4.6
CCCCC1C(=O)NC(=S)N(C)C1=O (stereo not drawn)	-2.2	3.1	·	·	·
CC(C)[C@]12O[C@H]1[C@@H]1O[C@]13[C@]1(O[C@H]1C[C@H]1C4=C(CC[C@@]13C)C(=O)OC4)[C@@H]2O	·	·	-72.3	·	-67.8*
C=C1C(=O)O[C@@H]2C[C@@H](C)[C@@H]3C=CC(=O)[C@@]3(C)[C@@H](OC(=O)CC(=O)O[C@H]3[C@@H]4C(=C)C(=O)O[C@@H]4C[C@@H](C)[C@@H]4C=CC(=O)[C@]43C)[C@H]12	-97.9	-19.6	-95.8	-87.4	-95.7*
COC(=O)[C@@H]1[C@@H](CO)[C@@H]2Cn3c(ccc(-c4cccc(OC)c4)c3=O)[C@H]1N2CC1CC1	·	·	·	2.2	·
O=C1NC(=O)N(Cc2ccccc2)C(=O)/C1=C\C=C\c1ccco1	-95.9	2.2	71.2*	0.4	31.8
Nc1ccccc1C(=O)OCC(=O)c1ccc2c(c1)OCCO2	25.9	6.7	-57.5	·	-56.6*
COC(=O)[C@@H]1[C@@H](CO)[C@@H]2Cn3c(ccc(-c4ccccc4F)c3=O)[C@H]1N2	·	·	·	-1.2	·
CC(=O)Cc1c[nH]c2ccccc12	·	·	-92.1	·	-90.8*
C=C1C(=O)O[C@H]2C[C@@H](C)[C@@H]3C=CC(=O)[C@@]3(C)C[C@H]12	·	-21.0	-68.3	·	-63.9*
Cc1ccccc1[N+](=O)[O-]	-10.6	-2.2	·	-5.9	·
Fc1ccc(N2Cc3ccccc3-n3nncc3C2)cc1	·	-1.6	·	6.1	·
Cc1ccc(N)c(N)c1	99.0*	29.1	·	-22.4	·
O=C(O)[C@@H]1[C@@H](CO)[C@@H]2Cn3c(ccc(-c4ccccc4)c3=O)[C@H]1N2C(=O)C1CCCCC1	·	·	·	2.7	·
SMILES	MITF TRPM1 HTS	Wnt bcat act	HSF1 activator	esBAF inh	HSF1 inhib
CN(C)CCCN=Cc1c(O)n(CCc2ccc(F)cc2)c(=O)[nH]c1=O	·	38.5*	1.9	-1.1	8.0
O=C(C1CC(c2ccc(Cl)c(Cl)c2)=NO1)N1CCC2(CC1)OCCO2 (stereo not drawn)	116.8*	·	37.2	80.4*	23.4
COC(=O)[C@H]1[C@H](CO)[C@H]2Cn3c(ccc(C4=CCCC4)c3=O)[C@@H]1N2Cc1ccccn1	·	·	·	-1.7	·
COc1ccc(C(=O)C2CCCN(Cc3ccc(C)s3)C2)c(OC)c1 (stereo not drawn)	2.2	-2.7	63.4*	·	33.3
O=C(Cc1ccncc1)N1CCCCN2[C@H](CO)[C@H](c3ccc(C#Cc4ccccc4F)cc3)[C@H]2C1	·	·	·	-0.1	·
CC(=O)Nc1ccccc1C(=O)OCC(=O)c1ccc2ccccc2c1	·	·	26.9	22.8	22.1
CCC(=NCc1cccnc1)c1c(O)n(C2CCCCC2)c(=O)[nH]c1=O	-8.2	1.1	6.6	-2.4	-7.8
CCCCCn1c(=O)c(C(=O)Nc2ccccc2C)c(O)c2ccccc21	7.8	9.0	20.5	51.5*	10.2
Cc1ccc(N2C(=O)NC(=O)/C(=C\C=C\c3ccco3)C2=O)cc1C	-90.4	6.2	146.3*	·	89.8
COC(=O)[C@H]1[C@H](CO)[C@H]2Cn3c(ccc(-c4cccc(OC)c4)c3=O)[C@@H]1N2C(=O)c1cnccn1	·	·	·	3.1	·
CCCCCn1c(=O)c(C(=O)Nc2ccccc2S(N)(=O)=O)c(O)c2ccccc21	-3.9	-0.7	30.7	·	6.6
C=CCNC(=S)Nc1ccc(OC(=O)Nc2ccc(Cl)c(Cl)c2)cc1	1.0	2.4	·	-1.1	·
Cc1cc([N+](=O)[O-])c2ccccc2[n+]1[O-]	·	·	-78.1	·	-78.0*
CCN1C(=O)/C(=C/c2ccc3c(c2)CCN3CCCCl)C(=O)NC1=S	-3.5	·	-2.0	-8.3	3.8
O=C(Cc1ccccc1)N1C[C@@H]2[C@H](c3ccccc31)[C@@H](CO)N2Cc1ccccc1	·	·	·	-4.2	·
CCC(=NCc1ccco1)c1c(O)n(C2CCCCC2)c(=O)[nH]c1=O	2.6	-11.2	66.4*	1.7	29.2
Cc1ccc(N2C(=O)NC(=O)/C(=C\C=C\c3ccco3)C2=O)cc1	-101.3	-0.4	38.6	-87.6	22.4
O=C(C1CCCO1)N1CCC2(CC1)OCCO2 (stereo not drawn)	0.0	·	-91.5	4.5	-90.0*
Cn1c(=O)n(CC(=O)N2CCC3(CC2)OCCO3)c(=O)c2ccccc21	·	·	5.9	6.4	-9.3
CCCCC1C(=O)NC(=S)NC1=O	·	·	-69.7	·	-66.7*
COC(=O)[C@@H]1[C@@H](CO)[C@@H]2Cn3c(ccc(-c4cncnc4)c3=O)[C@H]1N2S(=O)(=O)c1ccccc1C	·	·	·	0.7	·
CC(=O)OC(C)(C)/C=C/C(=O)[C@](C)(O)C1[C@H](O)C[C@@]2(C)C3CC=C4C(C[C@H](O)C(=O)C4(C)C)[C@]3(C)C(=O)C[C@]12C (stereo partly drawn)	-90.0	·	·	-0.7	·
CCn1c(=O)cc(SCC(=O)N2CCC3(CC2)OCCO3)c2ccccc21	3.8	·	68.3*	-5.6	34.0
